In PubChem BioAssay (NCI) one finds growth data, which are given here for 40 compounds.

Compounds without any hit were thinned out: in the full panel of roughly 83,000, 20% have a hit.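 Values shown are percent growth following 48 h exposure of cells in 96-well plates to a single concentration of compound; below 10 was considered active.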 Activity calls are given as the source filed them.

This test concerns MDA-MB-468 breast. As to the kind of experiment: NCI-60 one-dose screen, 48 h (100 = growth as untreated, 0 = no growth, -100 = all killed). Particulars: 10 µM unless noted.
Turning to `CC1(C)OC2[C@@H](CNC(=O)NC(=O)NC(=O)CI)O[C@@H](n3cnc4c(NC(=O)Nc5ccccc5)ncnc43)[C@H]2O1` (stereo not given in full), the growth is 64% (inactive).
The value for `Nc1ncnc2c1CN(Cc1ccccc1)CC2` was 112% (inactive); that for `CCNCCNc1c(C)c(-c2ccc(C(F)(F)F)cc2)c(C#N)c2nc3ccccc3n12` was 56.1% (inactive).
With `COc1cc2cc(Oc3ccc(NC(=O)c4cc(C(F)(F)F)cc(C(F)(F)F)c4)cc3)c(C)nc2cc1OCCN1CCOCC1`, the growth was 66.9% (inactive).
Consider `Cc1nc2sc(C(=O)Nc3cccc4ncccc34)c(N)c2cc1C(C)O` (stereo not given), for which the growth was 44.9% (inactive).
Then `COc1ccc(/C=c2\c(=O)n(-c3ccccc3)c3nn4c(n23)=NNC42CCCCC2)cc1`, with 110% (inactive); and `CCN1C(=O)N(CC)C2C1NN=c1s/c(=C\c3ccc(OC)cc3)c(=O)n12` (stereo not given), with -0.192% (active); and `COc1cc(/C=C/C(=O)/C=C/c2cc3ccc(Cl)cc3n(Cc3ccccc3)c2=O)ccc1O`, with -42.8% (active).
Take `O=C(CCCCl)NNc1nccc(Nc2ccc(S(=O)(=O)Nc3ccncc3)cc2)n1`: the growth is 116% (inactive).
For the compound `CCN1C(=O)N(CC)C2C1NN=c1s/c(=C\c3cc4ccccc4[nH]3)c(=O)n12` (stereo not given), the growth is -9.55% (active).
The value for `C(=C1c2ccccc2-c2ccccc21)c1ccncc1` was 0.207% (active); that for `O=S(=O)(Nc1cc(Sc2cccc3cccnc23)c(O)c2ccccc12)c1ccccc1` was -42.6% (active).
Regarding `O=C(CNc1nnc(-c2cccnc2SCc2ccccc2)s1)Nc1nc(Cl)cc(Cl)n1`, the growth was 112% (inactive).
For the compound `CC(C)(C)CC(C)(C)c1ccc(OCCOCCSC(=N)N)cc1`, the growth was -47.3% (active).
Then `NC(=O)Nc1cc(-c2cccc(F)c2)sc1C(=O)N[C@H]1CCCNC1`, with -60.5% (active).
`Cc1nn(-c2ccc(Br)cc2)c2nc3[nH]c(=O)[nH]c(=O)c3nc12`: the growth is 116% (inactive).
Then `CN(C)CCCn1c(=O)c2ccccc2c2ccccc21`, with 66% (inactive); and `N/C(=N\C(N)=N\c1nc2ccccc2s1)c1cnccn1`, with -24.8% (active).
Then `C=C1C(=O)O[C@H]2[C@H]1CC/C(COC(=O)NCc1nc3ccccc3[nH]1)=C\CC[C@@]1(C)O[C@@H]21`, with 43.7% (inactive); and `Cc1cc2c(c(C)c1Cl)C(=O)/C(=C/c1cccc([N+](=O)[O-])c1)O2`, with 92.2% (inactive).
Then `COc1ccc(-c2[nH]c3ccccc3c2C=C(C#N)C#N)cc1`, with -19.8% (active); and `Nc1cc2c(cc1Cl)-c1ccc(Cl)cc1C2=O`, with 86.1% (inactive).
As to `O=c1oc2ccc(Cl)cc2c(=O)n1-c1ccc(Cl)cc1F`, the growth was 2.01% (active).
The value for `Clc1ncnc2nc[nH]c12` was 108% (inactive); that for `CC(C)Sc1nc(Cl)c(C#N)c(-c2ccc(F)cc2)n1` was 98.9% (inactive).
For the compound `C=C(C)[C@@H]1CC[C@]2(C(N)=O)CC[C@]3(C)[C@H](CC[C@@H]4[C@@]5(C)CC[C@H](OCCC#N)C(C)(C)[C@@H]5CC[C@]43C)[C@@H]12`, the growth is 72.2% (inactive).
Then `COc1cc(CNC(=O)/C=C/C=C/c2ccc3c(c2)OCO3)ccc1OCc1cn(-c2ccc(C)c(C)c2)nn1`, with 65.2% (inactive); and `COc1ccc(Cn2cc(C(=O)N=Nc3c(O)[nH]c4c(Cl)cccc34)nn2)cc1`, with 98.6% (inactive).
The value for `COC(=O)/C=C1/SC(=Nc2cccc(OC)c2)N(CCc2c[nH]c3ccc(O)cc23)C1=O` was 49.3% (inactive).
`O=[N+]([O-])C1=C(c2ccccc2)SC=C(c2ccccc2)S1`: the growth was 72.7% (inactive).
The value for `OCCNc1nc(NCCO)nc(Nc2ccc(C3=NN(c4ccc(Cl)cc4)C(c4ccc(Cl)cc4)C3)cc2)n1` (stereo not given) was 85.7% (inactive); that for `COc1ccc2nc(-c3cc(-c4cc(OC)c(OC)c(OC)c4)n[nH]3)[nH]c2c1` was -8.59% (active).
Turning to `CCCCNc1ccc2c3c1cccc3c(=O)n1c3ccccc3nc21`, the growth is -12.2% (active).
The value for `NS(=O)(=O)c1cc2c(cc1Cl)NC=NS2(=O)=O` was 108% (inactive).
The value for `Cn1cc(C(=O)c2nc(-c3cn(C)c4ccc(F)cc34)no2)c2cc(F)ccc21` was 94.1% (inactive).
The value for `O=C1c2cc(Cl)ccc2Oc2cc([N+](=O)[O-])ccc2N1c1ccc(F)cc1F` was 91.6% (inactive).
As to `OCC1OC(n2cnc3c(=S)nc[nH]c32)C(O)C1O` (stereo not given), the growth was -6.42% (active).
As to `O=C(CCCCN1CCOCC1)Nc1ccc(Cn2nnc3c2C(=O)c2nnn(Cc4ccc(NC(=O)CCCCN5CCOCC5)cc4)c2C3=O)cc1`, the growth is -76.9% (active).
Regarding `COc1ccc(-c2cc(-c3ccccc3)nc(NCCNc3ccnc4cc(Cl)ccc34)n2)cc1`, the growth is -73.7% (active).
With `N=c1ccn2c(n1)OC1C(O)C(CO)OC12` (stereo not given), the growth was 6.2% (active).
